{"source": "PubChem BioAssay (NCI)", "note": "Compounds without any hit were thinned out: in the full panel of roughly 83,000, 20% have a hit.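 Cells were grown in 96-well plates and exposed to the test compound at a single concentration for 48 hours; results are reported as percent growth, with values below 10 considered active.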 Calls of active or inactive are those of the source."}
{"system": "NCI-H322M lung", "experiment": "NCI-60 one-dose screen, 48 h (100 = growth as untreated, 0 = no growth, -100 = all killed)", "details": "10 µM", "description": "Growth inhibition of the NCI-H322M human Non-Small Cell Lung tumor cell line is measured as a screen for anti-cancer activity. Cells are grown in 96 well plates and exposed to the test compound for 48 hours. Compounds are tested at a single concentration, which is 10^-5 M for most compounds. The reported endpoint is percent growth (GI% or GIPRCNT), where numbers from 0 - 100% represent growth inhibition, and numbers from -100% - 0 represent cell death. For example, a value of 40 represents 60% growth inhibition. A value of 0 means no net growth occurred over the course of the experiment. A value of -40 indicates 40% of cells at the beginning of the experiment died by the end of the experiment. A value of -100 means all cells are dead at the end of the experiment.\nNCI-60 Human Tumor Cell Lines Screen was performed using the standard one-dose NCI protocol, which is described in more detail at https://dtp.cancer.gov/discovery_development/nci-60/default.htm.\nCompounds with GIPRCNT values below 10 were considered active. Activity score was based on GIPRCNT using the following formula: […]\nScore is 0 for GIPRCNT values of 100 or above, 50 for GIPRCNT values of 0, and 100 for GIPRCNT values of -100."}
{"compound": "Cc1ccc(CSc2nc(Cl)c(C#N)c(-c3ccc(F)cc3)n2)cc1", "growth": "86.7% (inactive)"}
{"compound": "COc1ccc(N(C)c2cc(C#N)nc3ccccc23)cc1N", "growth": "47.9% (inactive)"}
{"compound": "O=C(NO)c1ccc(-c2nc3ccc4[nH]ncc4c3c3c2CCCC3)cc1", "growth": "-1.64% (active)"}
{"compound": "O=C(CSc1nnc(-c2c[nH]c3ccccc23)n1-c1ccccc1)Nc1ccc(C(=O)/C=C/c2ccccc2Cl)cc1", "growth": "97.3% (inactive)"}
{"compound": "COc1ccc(/C=C/C(=O)c2ccc(NC(=O)CN3C(=O)NC(C)(c4ccccc4)C3=O)cc2)cc1", "note": "(stereo not given)", "growth": "105% (inactive)"}
{"compound": "COC[C@@H](CC(C)C)N=C1NC(=O)/C(=C/c2ccc3ncsc3c2)N1", "growth": "15.8% (inactive)"}
{"compound": "COc1cnc2c(c1)C(=O)c1c-2n(CCCNC(C)C)c(=O)c2cc(OC)c(OC)cc12", "growth": "46.5% (inactive)"}
{"compound": "CN(CCO)c1oc(-c2ccccc2)nc1[P+](c1ccccc1)(c1ccccc1)c1ccccc1", "growth": "19.8% (inactive)"}
{"compound": "O=c1[nH]c2ccc(Cl)cc2cc1CSc1ccc(Nc2nccc(-c3ccc(Cl)cc3)n2)cc1", "growth": "90.8% (inactive)"}
{"compound": "COc1ccc(-c2nc(S(=O)(=O)c3ccc(C)cc3)c(S(=O)(=O)CC(=O)N(C)Cc3ccccc3)o2)cc1", "growth": "93.1% (inactive)"}
{"compound": "C[C@H]1[C@H](C)CC[C@]2(COC(=O)CCC(=O)NCC#CCN3CCNCC3)CC[C@]3(C)C(=CC[C@@H]4[C@@]5(C)CCCNC(C)(C)[C@@H]5CC[C@]43C)[C@H]12", "growth": "77.2% (inactive)"}
{"compound": "O=C(CNc1nc(-c2ccccc2)cs1)Nc1ccccc1", "growth": "-96.2% (active)"}
{"compound": "COc1cc2c3c(n(CCCn4ccnc4)c(=O)c2cc1OC)-c1nc2c(cc1C3=O)OCO2", "growth": "71.6% (inactive)"}
{"compound": "CC1(c2ccccc2)NC(=O)N(CC(=O)Nc2ccc(C(=O)/C=C/c3ccc(Br)cc3)cc2)C1=O", "note": "(stereo not given)", "growth": "78.1% (inactive)"}
{"compound": "COc1ccc(NC(=O)CSc2nnc(-c3ccc4nc(-c5ccc(Cl)cc5)[nH]c4c3)o2)cc1", "growth": "45.8% (inactive)"}
{"compound": "COc1ccc(-c2cc(C(=O)N=Nc3c(O)[nH]c4ccccc34)c3ccccc3n2)cc1", "growth": "6.23% (active)"}
{"compound": "COc1ccc(-c2cc(-c3cc(C(=O)c4ccccc4)n4ccc(C)cc34)nc(N)c2C#N)cc1", "growth": "83.7% (inactive)"}
{"compound": "O=c1oc2ccccc2cc1-c1csc(N=Nc2c(O)[nH]c3ccc(Br)cc23)n1", "growth": "92.9% (inactive)"}
{"compound": "O=C(CSc1nnc(-c2c[nH]c3ccccc23)n1-c1ccccc1)Nc1ccc(C(=O)/C=C/c2ccc(Cl)cc2)cc1", "growth": "89% (inactive)"}
{"compound": "COc1cc(-c2nc3cc(Cl)c(Cl)cc3[nH]2)ccc1OCc1nnc(-c2ccc(Br)cc2)o1", "growth": "38.8% (inactive)"}
{"compound": "Cc1ccc(C(C)C)cc1NC(=O)c1ccccc1O", "growth": "55% (inactive)"}
{"compound": "COc1ccc2[nH]c(=O)c(CSc3nccc(-c4ccc(Cl)cc4)n3)cc2c1", "growth": "44.9% (inactive)"}
{"compound": "COc1cc2c3c(n(CCCNCCO)c(=O)c2cc1OC)-c1nc2c(cc1C3=O)OCO2", "growth": "16.8% (inactive)"}
{"compound": "CCOc1ccc(Nc2nc3ccccc3nc2Nc2ccc(OCC)cc2)cc1", "growth": "71.3% (inactive)"}
{"compound": "Cc1ccc(C(=O)Nc2ccc(-n3c(C)nc4c(cnn4-c4ccccc4)c3=O)cc2)cc1", "growth": "87.3% (inactive)"}
{"compound": "C=C[C@@]12CN3CC[C@]1(O)[C@@](C(=O)OC)(CO2)c1[nH]c2ccccc2c1C3", "growth": "93.7% (inactive)"}
{"compound": "CNC(=O)c1cc(-c2ccc(NC(=O)Nc3ccc(C)cc3)cc2)nc2cccnc12", "growth": "96.6% (inactive)"}
{"compound": "Cc1ccc(/C=C/C(=O)c2ccc(NC(=O)CSc3nnc(-c4c[nH]c5ccccc45)n3-c3ccccc3)cc2)cc1", "growth": "92.8% (inactive)"}
{"compound": "COc1cc(Cn2c(C(F)(F)F)cc3c(Cl)ncnc32)ccn1", "growth": "-73.3% (active)"}
{"compound": "O=C(Nc1ccccc1)Nc1nc2ccccc2s1", "growth": "84.4% (inactive)"}
{"compound": "O=C(CSc1nnc(-c2ccc3nc(-c4ccccc4)[nH]c3c2)o1)Nc1ccc(Cl)cc1", "growth": "63.9% (inactive)"}
{"compound": "CN1CCc2c(sc3ncnc(N/N=C/c4ccc5ccccc5c4)c23)C1", "growth": "97% (inactive)"}
{"compound": "O=C(CS(=O)(=O)c1oc(-c2ccc(Cl)cc2)nc1S(=O)(=O)c1ccc(Cl)cc1)N1CCOCC1", "growth": "93.5% (inactive)"}
{"compound": "COc1ccc(-c2cc(C(=O)N=Nc3c(O)[nH]c4ccc(F)cc34)c3ccccc3n2)cc1", "growth": "76.4% (inactive)"}
{"compound": "COc1ccc(C(C)=C(c2ccc(OCCCN(C)C)cc2)c2ccc(OCCCN(C)C)cc2)cc1", "growth": "-97.1% (active)"}
{"compound": "c1ccc(C(=C(c2ccc(OCCN3CCCCC3)cc2)c2ccc(OCCN3CCCCC3)cc2)C2CCCC2)cc1", "growth": "39.8% (inactive)"}
{"compound": "COc1ccc(/C=C/C(=O)c2ccc(S(=O)(=O)NCCNc3nc(Nc4ccc(F)cc4)nc(N(C)C)n3)cc2)cc1", "growth": "55.3% (inactive)"}
{"compound": "CS(=O)(=O)Nc1ccc(-c2ccc3c(c2)ncn3-c2ccc(NC(=O)Nc3ccc(Br)cc3)cc2)cc1", "growth": "15.3% (inactive)"}
{"compound": "O=C(/C=C/Nc1ccc(F)cc1F)c1ccc2c(c1)Nc1ccccc1S2", "growth": "89.3% (inactive)"}
{"compound": "O=C(CSc1nnc(-c2ccc3nc(-c4ccccc4)[nH]c3c2)o1)Nc1ccc(Br)cc1", "growth": "86.3% (inactive)"}
